From ChEMBL document CHEMBL3988442, “University of Dundee, Small-Polar-MMV Screening Library” (2021)

Target: AMP-activated protein kinase, AMPK (Homo sapiens) (UniProt P54646+O43741+P54619+Q9UGJ0+Q9Y478+Q13131+Q9UGI9)
Experiment: AMP-dependent Kinase enzyme assay. An in vitro enzyme assay that detects ADP turnover that is directly proportional to AMPK activity. This uses naive AMPK that is activated during the assay with MK-8722
Type: functional
Set-up: scale not given: direction of the effect not stated beside the values
Conditions: 30 µM

| Structure (SMILES) | Percent Effect [%] |
| --- | --- |
| CCCN(CC(=O)N(C)C)C(=O)c1ccc(-c2nc(C)cs2)cc1 | 4.25 |
| Cc1csc(C(=O)N2CCC(S(C)(=O)=O)C2)c1 (stereo not given) | -5.3 |
| c1ccc(-c2cc(CN3CCCCCC3c3ccco3)on2)nc1 (stereo not given) | 8.41 |
| O=S(=O)(NCc1ccnc(-n2ccnc2)c1)c1cncc(Cl)c1 | 0.0234 |
| CC(C)(O)CCc1cccc(C(=O)NCc2nccs2)c1 | 0.5 |
| Cc1ccccc1CNC(=O)CNc1ccc(OC2CCOC2)cc1 (stereo not given) | 10.2 |
| COc1cc(F)ccc1NC(=O)NCCNC(=O)OC(C)(C)C | -6.81 |
| COCCN(CCOC)C(=O)c1cnn(C)c1-n1c(C)ccc1C | -1.28 |
| O=C(NC1CCN(Cc2ccc(F)cc2)CC1)c1ccc2c(c1)CCC2 | -2.43 |
| CC(C)NC(=O)c1nc(Cn2c(C(F)F)nc3ccccc32)no1 | 12.9 |
| Cc1nc2c(c(NCCNC(=O)C(C)C)n1)Cc1ccccc1OC2 | 3.56 |
| CCCN(CCc1ccccn1)C(=O)Cn1cnnn1 | 4.35 |
| CCCc1nc(NC2(COC)CCCC2)c2cnn(C)c2n1 | 7.33 |
| COc1ccc(N2CCC(NC(=O)c3ccc(C#N)cc3)CC2)cc1 | 5.1 |
| Cc1noc(-c2ccc(N(C)Cc3cccnc3)nc2)n1 | -3.84 |
| CCSCCn1cc(-c2ncc[nH]2)nn1 | -2.81 |
| CN(CCNC(=O)Nc1ccn(C)n1)Cc1ccc(F)cc1 | 3.18 |
| Cc1cc(C(F)F)nn1CC(=O)NCc1nccn1C | 5.16 |
| O=C(NCc1cccnc1N1CCCCC1)c1ccc2[nH]nnc2c1 | -9.59 |
| Cc1cc(C2CCCN(CC(=O)N3CCCc4ccccc43)C2)n[nH]1 (stereo not given) | -5.06 |
